High-throughput results as filed in PubChem.
FadD28 binding: M. tuberculosis FadD28 bisubstrate binding inhibition. FadD28 bisubstrate probe binding, fluorescence polarization. inhibition, % at 12.5 µM. hit rate 0.22% among 360,000; in the data active means inhibition above about 8.5%, passing the limit was not always enough
GDH-TPI counter: GDH-TPI coupled enzyme inhibition counter-screen; GDH-TPI coupled enzyme counterscreen, NADH absorbance; inhibition, % at 4.8 µM; hit rate 1.2% among 360,000; AID 588335; in the data active means inhibition above about 30%;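 further: 0% = DMSO wells and 100% = wells lacking the enzyme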
FBA Mtb inh: inhibits M. tuberculosis FBA enzyme; P9WQA3; purified M. tuberculosis FBA, fluorescence read-out; inhibition, % at 1 µM; hit rate 2.3% among 360,000; in the data active means inhibition above about 27%;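 further: 0% = vehicle and 100% = reference inhibitor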
Target sequence (P9WQA3 whole entry, looked up): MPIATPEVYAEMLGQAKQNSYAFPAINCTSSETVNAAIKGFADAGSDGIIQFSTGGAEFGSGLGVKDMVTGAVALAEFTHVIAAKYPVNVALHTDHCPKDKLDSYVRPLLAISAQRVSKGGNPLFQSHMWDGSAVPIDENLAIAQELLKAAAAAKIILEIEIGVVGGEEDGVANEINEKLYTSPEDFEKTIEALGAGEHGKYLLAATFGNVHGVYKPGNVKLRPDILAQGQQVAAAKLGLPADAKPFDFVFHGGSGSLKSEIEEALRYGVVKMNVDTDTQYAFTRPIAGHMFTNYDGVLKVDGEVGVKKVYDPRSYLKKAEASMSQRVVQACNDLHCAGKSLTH
Mtb BioA inh: inhibitors of Mycobacterium tuberculosis BioA enzyme; purified M. tuberculosis BioA enzyme, plate reader; inhibition, % at 9.99 µM; hit rate 0.096% among 360,000; in the data active means inhibition above about 40%
SARS 3CLpro inh: SARS-CoV 3CLpro protease inhibition | P0C6X7 | recombinant SARS-CoV 3CLpro, quenched FRET peptide cleavage | inhibition, % at 6 µM | hit rate 0.14% among 290,000 | AID 1706; in the data active means inhibition above about 12%
The depositor's hits bear a star; · = no result given; + = active, no number. In the library only some 3.1% were active in any assay of this set; here they are far more common.

SMILES | FadD28 binding | GDH-TPI counter | FBA Mtb inh | Mtb BioA inh | SARS 3CLpro inh
CCN1CCN(c2cc(=O)n3ccccc3n2)CC1 | -0.3 | 12.6 | 7.5 | -0.7 | -0.8
Cc1cc(=O)oc2c3c(cc(OCC(=O)NCC(=O)O)c12)OC(C)(C)CC3 | 1.6 | 9.9 | + | 1.8 | -1.6
C[C@H](CO)N1C[C@H](C)[C@@H](CN(C)Cc2ccc(Cl)c(Cl)c2)Oc2ccc(NC(=O)C3CC3)cc2CC1=O | · | · | · | 1.8 | ·
CCOC(=O)CN1N=C(c2ccc(C)cc2)CCC1=O | 0.4 | 2.1 | -0.2 | 0.0 | 0.0
Cc1ccc(C(=O)Cn2nnc3ccccc32)cc1 | -1.0 | 6.9 | 0.1 | 2.4 | 5.5
CO[C@H]1CN(C)C(=O)c2cc(NC(=O)Nc3c(C)noc3C)ccc2OC[C@H](C)N(CC2CC2)C[C@@H]1C | · | · | · | 1.6 | ·
C[C@@H]1CN([C@H](C)CO)C(=O)c2cc(NC(=O)NC3CCCCC3)ccc2O[C@@H](C)CCCCO[C@@H]1CN(C)C(=O)CCC(F)(F)F | · | · | · | 0.9 | ·
COc1cc(C(C#N)N2CCCCC2)ccc1O (stereo not given) | -0.6 | 33.9* | -1.9 | 4.7 | -2.3
COc1cc(N2Cc3ccccc3C2)ccc1C=O | -0.8 | 33.6* | 1.5 | 1.7 | 1.0
O=C(C[C@@H]1C[C@@H]2c3cc(NS(=O)(=O)c4ccc(F)cc4)ccc3O[C@@H]2[C@H](CO)O1)NCc1ccncc1 | · | · | · | -0.3 | ·
CCCN(C)C[C@H]1Oc2ncc(-c3ccncc3)cc2C(=O)N([C@@H](C)CO)C[C@@H]1C | · | · | · | -2.6 | ·
C[C@H]1CN([C@@H](C)CO)C(=O)c2cccc(NS(C)(=O)=O)c2O[C@H]1CN(C)C(=O)NC1CCCCC1 | · | · | · | -1.2 | ·
CCCN(C)C[C@H]1Oc2ncc(C#CCC(C)C)cc2C(=O)N([C@H](C)CO)C[C@@H]1C | · | · | · | 0.7 | ·
O=C(Nc1cccc(Cl)c1)N1C[C@H]2[C@@H](c3ccccc31)[C@H](CO)N2C(=O)C1CC1 | · | · | · | 1.9 | ·
O=C(CSc1nc(O)cc(=O)n1-c1ccccc1)Nc1nc2ccccc2s1 | 12.7* | -0.8 | -0.4 | -1.8 | 2.3
Cc1nc(N)c(C#N)c(-c2cccnc2)c1-c1ccccc1 | -0.7 | 8.8 | 4.5 | 1.2 | -0.6
O=[N+]([O-])c1cc(-c2ccc(/C=N/c3nc4ccccn4c3-c3ccco3)o2)ccc1Cl | -0.7 | 37.2* | -0.8 | 2.3 | -2.1
COc1cc(NC(=O)Nc2cccc(Cl)c2)c(C(=O)O)cc1OC | 2.2 | 13.9 | 145.7* | -0.8 | 4.2
C[C@H](CO)N1C[C@H](C)[C@H](CN(C)Cc2cccc(F)c2)Oc2ncc(C#C[C@@H](C)O)cc2C1=O | · | · | · | 0.9 | ·
N#Cc1c(N)n(CCCN2CCOCC2)c2nc3ccccc3nc12 | -0.4 | 18.2 | 192.3* | -4.2 | 1.9
Cc1noc(C)c1NC(=O)N[C@H]1CC[C@H](CCNC(=O)C2CCOCC2)O[C@@H]1CO | · | · | · | 0.9 | ·
COc1ccc(/C=C/C(=O)Nc2nc(C)c(C(=O)N(C)C)s2)cc1OC | -1.7 | 34.1* | 2.2 | -0.3 | 1.6
CNC(=S)NN=C(C)c1ccc(OC)cc1O | 0.6 | 39.0* | 3.7 | · | ·
CCS(=O)(=O)Nc1ccc2c(c1)C(=O)N(C)[C@@H]1CC[C@@H](CC(=O)OC)O[C@H]1CO2 | · | · | · | -3.7 | ·
Cc1c(Cl)cccc1NC(=O)CSc1sc2c(O)cc(=O)[nH]c2c1C#N | -2.0 | 21.4 | -0.9 | -0.4 | 4.4
SMILES | FadD28 binding | GDH-TPI counter | FBA Mtb inh | Mtb BioA inh | SARS 3CLpro inh
CC(NC(=O)OC(C)(C)C)C(=O)Oc1ccc2ccc(=O)oc2c1 (stereo not given) | -1.9 | 4.9 | + | -1.7 | 0.0
CCCCCn1c(N)c(C(=O)NCc2cccs2)c2nc3ccccc3nc21 | · | · | · | · | -0.3
COCCCNC(=S)N/N=C/c1ccc(O)cc1 | 1.2 | 70.1* | -1.1 | 0.0 | -2.9
COc1cccc(S(=O)(=O)N(C)C[C@H]2Oc3ncc(C#CCN(C)C)cc3C(=O)N([C@H](C)CO)C[C@H]2C)c1 | · | · | · | -1.2 | ·
C/C(=N\Nc1ccc(Cl)c(C(=O)O)c1)c1cccs1 | -1.0 | 18.5 | -2.0 | -0.4 | 1.6
O=[N+]([O-])c1ccc(-c2cn3c(n2)SCC3)cc1 | -0.4 | 36.5* | 1.4 | -2.5 | ·
COc1ccc(C=NNc2ccc(S(=O)(=O)Nc3ccccc3C(=O)O)cc2[N+](=O)[O-])c(OC)c1 | 31.7* | 17.6 | -5.1 | 16.7 | ·
CCCc1cc(=O)oc2c3c(cc(OCC(=O)NCCN4CCOCC4)c12)OC(C)(C)CC3 | -3.8 | 10.8 | 180.2* | 3.0 | -0.7
CCOC(=O)CCc1c(C)c2ccc3c(c2oc1=O)CN(CCCO)CO3 | -1.2 | 13.9 | + | -0.9 | -3.2
Cn1cnc(S(=O)(=O)N[C@@H]2CC[C@H](CC(=O)Nc3ccc(-c4ccccc4)cc3)O[C@@H]2CO)c1 | · | · | · | 0.1 | ·
CCN(CC(=O)Nc1c(F)cccc1F)C(=O)Cc1ccccc1 | 9.7* | -6.0 | -1.5 | 1.0 | -2.3
CCCCC(=O)Nc1ccc2c(c1)nc1n2CCOC1 | -4.1 | -1.4 | 1.9 | 0.4 | -4.4
COc1ccc([C@H]2CC(=O)C=C(c3ccc(NC(C)=O)cc3)C2)cc1OC | -1.5 | 36.8* | 6.6 | 2.6 | ·
O=C1NN(c2ccc(F)c(Cl)c2)C(=O)/C1=C\c1cccc(OC(=O)c2cccs2)c1 | 25.8* | 3.4 | -1.9 | -1.0 | 2.3
O=C(CS(=O)(=O)Cc1ccccc1)Nc1ccc(S(=O)(=O)N2CCCCCC2)cc1 | 23.6* | -5.6 | -3.8 | 2.3 | -2.1
O=c1c2ccccc2nnn1CSc1ccc2c(c1)OCCO2 | -4.4 | 3.3 | 152.4* | -0.2 | 4.9
COc1ccc(C2C=C(c3ccccc3)Nc3nnnn32)cc1 (stereo not given) | -1.4 | 7.2 | 8.6 | -2.0 | 2.3
CCOC(=O)c1sc(=S)n(C)c1NC(=O)c1ccc(OC)cc1 | -3.9 | 36.5* | -0.4 | 2.8 | 1.0
C[C@@H]1CN([C@H](C)CO)C(=O)Cc2cc(NC(=O)Cc3ccccc3)ccc2O[C@H]1CN(C)Cc1ccc(C(F)(F)F)cc1 | · | · | · | -0.5 | ·
c1coc(CNc2ncnc3nc[nH]c23)c1 | -1.4 | 8.8 | 4.8 | -0.8 | -0.9
CC1(C)Cc2c(C#N)c(SCc3ccccc3)nc(N3CCOCC3)c2CO1 | -0.2 | 75.0* | -5.8 | 2.3 | 0.2
Nc1ncc([N+](=O)[O-])cc1Br | -1.7 | 51.9* | 0.1 | -2.5 | -1.2
O=C1c2ccccc2-c2onc3ccc(NCc4ccco4)c1c23 | 11.6* | 19.1 | -4.5 | -6.7 | 0.8
CC(=O)Nc1cccc(-c2nc3ccccc3o2)c1 | 0.1 | -6.5 | 7.3 | 0.3 | 1.7
COc1ccc(S(=O)(=O)Nc2ccc3c(c2)C(=O)N([C@H](C)CO)C[C@@H](C)[C@@H](CN(C)C(=O)Nc2ccc(C(F)(F)F)cc2)O3)cc1 | · | · | · | -3.3 | ·
COCC(=O)N(C)C[C@H]1Oc2ncc(C3=CCCC3)cc2C(=O)N([C@@H](C)CO)C[C@@H]1C | · | · | · | -3.9 | ·
COc1ccc(C(=O)/C=C/Nc2c(C)n(C)n(-c3ccccc3)c2=O)cc1OC | 1.0 | 35.0* | -1.5 | 1.3 | 1.7
O=C(NCCCN1CCOCC1)/C(=C/c1ccc(-c2cccc([N+](=O)[O-])c2)o1)NC(=O)c1ccccc1 | -1.7 | 39.8* | -3.8 | 6.1 | ·
